The nature of test [1]: CEETOX_H295R_PROG: CeeTox H295R High-throughput Steroidogenesis Assay for Progesterone (PROG) (AID 2283442).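 For AC50: human H295R adrenal cells primed with 10 µM forskolin before dosing.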 As to conditions: actives raise or lower the signal. In short, it runs like this: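 Progesterone read-out: HPLC-MS/MS on MTBE extracts of conditioned medium after 48 h chemical exposure of forskolin-primed (10 uM, 48 h) H295R cells. Gain or loss of signal was fitted relative to DMSO baseline.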

Read-out in test [2]: Tumor necrosis factor receptor superfamily member 6 (Homo sapiens) (UniProt P25445)
Put plainly: LTEA_HepaRG_FAS: Life Technologies and Expression Analysis (LTEA) Assay for Fas cell surface death receptor (FAS) using HepaRG (AID 2283447). The note with it: mRNA level, 48 h; actives raise or lower the signal. In short, it runs like this:
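FAS transcript level was measured by TaqMan qRT-PCR against three housekeeping genes after 48 h chemical exposure. Cells were HepaRG, 0.5% DMSO vehicle, with a top concentration of 100 uM and half-log dilutions over eight points, in duplicate.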

Read-out in test [3]: Cyclin D2 (CCND2), CCND2 (gene 894)
Put plainly: LTEA_HepaRG_CCND2: Life Technologies and Expression Analysis (LTEA) Assay for Cyclin D2 (CCND2) using HepaRG (AID 2283449). As to conditions: mRNA level, 48 h; actives raise or lower the signal. In short, it runs like this: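 CCND2 transcript levels, quantified by qRT-PCR and normalised to three housekeeping genes, were fitted bidirectionally against 0.5% DMSO. HepaRG cultures were dosed 48 h in duplicate with an 8-point half-log series up to 100 uM.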

Read-out in test [4]: Cyclin Dependent Kinase Inhibitor 1A (CDKN1A), CDKN1A (gene 1026)
Briefly: LTEA_HepaRG_CDKN1A: Life Technologies and Expression Analysis (LTEA) Assay for Cyclin Dependent Kinase Inhibitor 1A (CDKN1A) using HepaRG (AID 2283450). As to conditions: mRNA level, 48 h; actives raise or lower the signal. Put shortly:
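HepaRG, 48 h dosing, 8-pt half-log series from 100 uM top, 0.5% DMSO vehicle, duplicates. Readout: TaqMan qRT-PCR of CDKN1A transcript, housekeeping-normalized (ACTB, GAPDH, POLR2A). Up/down curve fit relative to DMSO.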

Read-out in test [5]: Cyclin D1 (CCND1), CCND1 (gene 595)
Briefly: LTEA_HepaRG_CCND1: Life Technologies and Expression Analysis (LTEA) Assay for Cyclin D1 (CCND1) using HepaRG (AID 2283451). As to conditions: mRNA level, 48 h; actives raise or lower the signal. Put shortly: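 qRT-PCR (Fluidigm 96.96 array) read-out of transcript level, housekeeping-normalized (ACTB/GAPDH/POLR2A). HepaRG cells, 48 h chemical exposure, 8-point half-log series from 100 uM, 0.5% DMSO vehicle; gain or loss relative to DMSO baseline.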

Read-out in test [6]: catalase (CAT), CAT (gene 847)
Briefly: LTEA_HepaRG_CAT: Life Technologies and Expression Analysis (LTEA) Assay for catalase (CAT) using HepaRG (AID 2283452). The note with it: mRNA level, 48 h; actives raise or lower the signal. In short, it runs like this:
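Expression of CAT was quantified by TaqMan qRT-PCR with ACTB/GAPDH/POLR2A normalization after 48 h chemical exposure of HepaRG. Eight-point half-log series, top 100 uM, in 0.5% DMSO; gain or loss fitted against vehicle.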

Read-out in test [7]: flavin-containing dimethylaniline monooxygenases 3 (FMO3), FMO3 (gene 2328)
Briefly: LTEA_HepaRG_FMO3: Life Technologies and Expression Analysis (LTEA) Assay for flavin-containing dimethylaniline monooxygenases 3 (FMO3) using HepaRG (AID 2283453). The note with it: mRNA level, 48 h; actives raise or lower the signal. Put shortly:
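Eight-point concentration-response in serum-free HepaRG cultures (top 100 uM, 0.5% DMSO, 48 h). Read-out: FMO3 mRNA level normalized to three endogenous control genes, fitted bidirectionally versus vehicle.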

Read-out in test [8]: Cytochrome P450 (CYP1A1), CYP1A1 (gene 1543)
Put plainly: LTEA_HepaRG_CYP1A1: Life Technologies and Expression Analysis (LTEA) Assay for Cytochrome P450 (CYP1A1) using HepaRG (AID 2283454). As to conditions: mRNA level, 48 h; actives raise or lower the signal. In short, it runs like this: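 qRT-PCR read-out: CYP1A1 transcript normalized to three housekeeping genes, fitted bidirectionally against 0.5% DMSO vehicle baseline. Human HepaRG cells, 48 h chemical exposure, 8-point half-log series topping at 100 uM.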

Read-out in test [9]: CFLAR gene, CFLAR (gene 8837)
Briefly: LTEA_HepaRG_CFLAR: Life Technologies and Expression Analysis (LTEA) Assay for CFLAR gene using HepaRG (AID 2283455). The note with it: mRNA level, 48 h; actives raise or lower the signal. In short, it runs like this: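 Transcript level by qRT-PCR (normalized to ACTB, GAPDH and POLR2A) after 48 h chemical exposure of HepaRG cells, top concentration 100 uM with half-log steps, 0.5% DMSO vehicle, duplicates; fitted bidirectionally against DMSO baseline.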

Read-out in test [10]: Forkhead box O1 (FOXO1), FOXO1 (gene 2308)
Put plainly: LTEA_HepaRG_FOXO1: Life Technologies and Expression Analysis (LTEA) Assay for Forkhead box O1 (FOXO1) using HepaRG (AID 2283456). As to conditions: mRNA level, 48 h; actives raise or lower the signal. Put shortly: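 FOXO1 transcript quantified by qRT-PCR after 48 h chemical exposure (top 100 uM, half-log steps, 0.5% DMSO) of HepaRG cells, housekeeping-normalized (ACTB/GAPDH/POLR2A). Changes fitted in both directions relative to vehicle.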

A short description of test [11]: CEETOX_H295R_TESTO: CeeTox H295R High-throughput Steroidogenesis Assay for Testosterone (TESTO) (AID 2283457). The note with it: actives raise or lower the signal. In short, it runs like this: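 Readout: testosterone quantified by HPLC-MS/MS (C18, ESI positive) after MTBE liquid-liquid extraction of culture medium. Cells were H295R, 48 h chemical exposure per OECD 456 with modifications. Gain or loss of signal fitted relative to DMSO.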

Read-out in test [12]: growth arrest and DNA damage 45 (GADD45A), GADD45A (gene 1647)
Briefly: LTEA_HepaRG_GADD45A: Life Technologies and Expression Analysis (LTEA) Assay for growth arrest and DNA damage 45 (GADD45A) using HepaRG (AID 2283458). The note with it: mRNA level, 48 h; actives raise or lower the signal. Put shortly: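 HepaRG, 48 h exposure, 8 conc. (top 100 uM, half-log steps), 0.5% DMSO vehicle, duplicates. Read-out: qRT-PCR mRNA level, housekeeping-normalized (ACTB/GAPDH/POLR2A). Curves fit bidirectionally vs DMSO baseline.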

Read-out in test [13]: Forkhead box O3 (FOXO3), FOXO3 (gene 2309)
Put plainly: LTEA_HepaRG_FOXO3: Life Technologies and Expression Analysis (LTEA) Assay for Forkhead box O3 (FOXO3) using HepaRG (AID 2283459). The note with it: mRNA level, 48 h; actives raise or lower the signal. Put shortly: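 FOXO3 transcript measured by qRT-PCR (normalized to ACTB, GAPDH, POLR2A) after 48 h exposure of HepaRG cells in serum-free induction medium. Duplicates, eight half-log concentrations up to 100 uM, 0.5% DMSO; gain or loss fitted against DMSO.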

Read-out in test [14]: ABC Transporter (ABCB1), ABCB1 (gene 5243)
Briefly: LTEA_HepaRG_ABCB1: Life Technologies and Expression Analysis (LTEA) Assay for ABC Transporter (ABCB1) using HepaRG (AID 2283460). As to conditions: mRNA level, 48 h; actives raise or lower the signal. In short, it runs like this: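 ABCB1 transcript level measured by TaqMan qRT-PCR against three housekeeping genes after 48 h chemical exposure of differentiated HepaRG cells. Top concentration 100 uM, half-log steps, eight points, 0.5% DMSO vehicle; bidirectional fit relative to DMSO.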

Read-out in test [15]: ABC Transporter (ABCC3), ABCC3 (gene 8714)
Briefly: LTEA_HepaRG_ABCC3: Life Technologies and Expression Analysis (LTEA) Assay for ABC Transporter (ABCC3) using HepaRG (AID 2283462). As to conditions: mRNA level, 48 h; actives raise or lower the signal. Put shortly:
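qRT-PCR read-out of ABCC3 transcript, normalized to three housekeeping genes (ACTB, GAPDH, POLR2A), after 48 h chemical exposure of human HepaRG cells. Eight half-log concentrations, highest 100 uM, in 0.5% DMSO; gain or loss fitted relative to DMSO baseline.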

Read-out in test [16]: ABC Transporter (ABCB11), ABCB11 (gene 8647)
Briefly: LTEA_HepaRG_ABCB11: Life Technologies and Expression Analysis (LTEA) Assay for ABC Transporter (ABCB11) using HepaRG (AID 2283463). The note with it: mRNA level, 48 h; actives raise or lower the signal. Put shortly: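 ABCB11 transcript levels quantified by TaqMan qRT-PCR against three housekeeping genes after 48 h chemical exposure of HepaRG cultures. Concentrations up to 100 uM in half-log steps, 0.5% DMSO vehicle; both induction and suppression scored.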

Read-out in test [17]: ABC Transporter (ABCC2), ABCC2 (gene 1244)
Put plainly: LTEA_HepaRG_ABCC2: Life Technologies and Expression Analysis (LTEA) Assay for ABC Transporter (ABCC2) using HepaRG (AID 2283464). The note with it: mRNA level, 48 h; actives raise or lower the signal. In short, it runs like this: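 qRT-PCR (TaqMan, Fluidigm array) read-out of ABCC2 mRNA, normalized to three housekeeping genes. Differentiated HepaRG cells were treated 48 h in serum-free induction medium with 8-point half-log series from 100 uM in 0.5% DMSO; curves fitted bidirectionally relative to DMSO.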

A short description of test [18]: CEETOX_H295R_ESTRADIOL: CeeTox H295R High-throughput Steroidogenesis Assay for Estradiol (AID 2283440).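 Note: estradiol secreted into medium quantified by LC-MS/MS after dansyl derivatisation.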 As to conditions: actives raise or lower the signal. Put shortly: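 H295R, 48 h forskolin (10 uM) prestim → 48 h compound, 0.1% DMSO final. Estradiol in medium: MTBE extraction, dansyl chloride derivatization, LC-MS/MS. Fit bidirectional vs DMSO baseline; MTT viability in same wells.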

Read-out in test [19]: Fatty acid synthase (Homo sapiens) (UniProt P49327)
Briefly: LTEA_HepaRG_FASN: Life Technologies and Expression Analysis (LTEA) Assay for Fatty Acid Synthase (FASN) using HepaRG (AID 2283448). As to conditions: mRNA level, 48 h; actives raise or lower the signal. In short, it runs like this: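 HepaRG, 48 h exposure, 8-pt half-log series top 100 uM, 0.5% DMSO vehicle, duplicates. Readout: FASN transcript by Fluidigm qRT-PCR; housekeeping-normalized; bidirectional curve fit vs DMSO baseline.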

Read-out in test [20]: growth arrest and DNA damage 45 (GADD45B), GADD45B (gene 4616)
Put plainly: LTEA_HepaRG_GADD45B: Life Technologies and Expression Analysis (LTEA) Assay for growth arrest and DNA damage 45 (GADD45B) using HepaRG (AID 2283461). As to conditions: mRNA level, 48 h; actives raise or lower the signal. Put shortly:
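qRT-PCR read-out (Fluidigm TaqMan, housekeeping-normalized) of mRNA change in human HepaRG cells after 48 h chemical exposure; 8-point curve, top 100 uM, half-log steps, 0.5% DMSO vehicle; gain or loss fitted relative to DMSO baseline.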

Active and inactive are the calls of the source. Rule for the calls: active = hit-call score of the fitted dose curve at least 0.9, where 1 is the maximum; inactive = score below 0.9.

Fatty acid synthase (Homo sapiens), sequence (P49327 whole entry, looked up): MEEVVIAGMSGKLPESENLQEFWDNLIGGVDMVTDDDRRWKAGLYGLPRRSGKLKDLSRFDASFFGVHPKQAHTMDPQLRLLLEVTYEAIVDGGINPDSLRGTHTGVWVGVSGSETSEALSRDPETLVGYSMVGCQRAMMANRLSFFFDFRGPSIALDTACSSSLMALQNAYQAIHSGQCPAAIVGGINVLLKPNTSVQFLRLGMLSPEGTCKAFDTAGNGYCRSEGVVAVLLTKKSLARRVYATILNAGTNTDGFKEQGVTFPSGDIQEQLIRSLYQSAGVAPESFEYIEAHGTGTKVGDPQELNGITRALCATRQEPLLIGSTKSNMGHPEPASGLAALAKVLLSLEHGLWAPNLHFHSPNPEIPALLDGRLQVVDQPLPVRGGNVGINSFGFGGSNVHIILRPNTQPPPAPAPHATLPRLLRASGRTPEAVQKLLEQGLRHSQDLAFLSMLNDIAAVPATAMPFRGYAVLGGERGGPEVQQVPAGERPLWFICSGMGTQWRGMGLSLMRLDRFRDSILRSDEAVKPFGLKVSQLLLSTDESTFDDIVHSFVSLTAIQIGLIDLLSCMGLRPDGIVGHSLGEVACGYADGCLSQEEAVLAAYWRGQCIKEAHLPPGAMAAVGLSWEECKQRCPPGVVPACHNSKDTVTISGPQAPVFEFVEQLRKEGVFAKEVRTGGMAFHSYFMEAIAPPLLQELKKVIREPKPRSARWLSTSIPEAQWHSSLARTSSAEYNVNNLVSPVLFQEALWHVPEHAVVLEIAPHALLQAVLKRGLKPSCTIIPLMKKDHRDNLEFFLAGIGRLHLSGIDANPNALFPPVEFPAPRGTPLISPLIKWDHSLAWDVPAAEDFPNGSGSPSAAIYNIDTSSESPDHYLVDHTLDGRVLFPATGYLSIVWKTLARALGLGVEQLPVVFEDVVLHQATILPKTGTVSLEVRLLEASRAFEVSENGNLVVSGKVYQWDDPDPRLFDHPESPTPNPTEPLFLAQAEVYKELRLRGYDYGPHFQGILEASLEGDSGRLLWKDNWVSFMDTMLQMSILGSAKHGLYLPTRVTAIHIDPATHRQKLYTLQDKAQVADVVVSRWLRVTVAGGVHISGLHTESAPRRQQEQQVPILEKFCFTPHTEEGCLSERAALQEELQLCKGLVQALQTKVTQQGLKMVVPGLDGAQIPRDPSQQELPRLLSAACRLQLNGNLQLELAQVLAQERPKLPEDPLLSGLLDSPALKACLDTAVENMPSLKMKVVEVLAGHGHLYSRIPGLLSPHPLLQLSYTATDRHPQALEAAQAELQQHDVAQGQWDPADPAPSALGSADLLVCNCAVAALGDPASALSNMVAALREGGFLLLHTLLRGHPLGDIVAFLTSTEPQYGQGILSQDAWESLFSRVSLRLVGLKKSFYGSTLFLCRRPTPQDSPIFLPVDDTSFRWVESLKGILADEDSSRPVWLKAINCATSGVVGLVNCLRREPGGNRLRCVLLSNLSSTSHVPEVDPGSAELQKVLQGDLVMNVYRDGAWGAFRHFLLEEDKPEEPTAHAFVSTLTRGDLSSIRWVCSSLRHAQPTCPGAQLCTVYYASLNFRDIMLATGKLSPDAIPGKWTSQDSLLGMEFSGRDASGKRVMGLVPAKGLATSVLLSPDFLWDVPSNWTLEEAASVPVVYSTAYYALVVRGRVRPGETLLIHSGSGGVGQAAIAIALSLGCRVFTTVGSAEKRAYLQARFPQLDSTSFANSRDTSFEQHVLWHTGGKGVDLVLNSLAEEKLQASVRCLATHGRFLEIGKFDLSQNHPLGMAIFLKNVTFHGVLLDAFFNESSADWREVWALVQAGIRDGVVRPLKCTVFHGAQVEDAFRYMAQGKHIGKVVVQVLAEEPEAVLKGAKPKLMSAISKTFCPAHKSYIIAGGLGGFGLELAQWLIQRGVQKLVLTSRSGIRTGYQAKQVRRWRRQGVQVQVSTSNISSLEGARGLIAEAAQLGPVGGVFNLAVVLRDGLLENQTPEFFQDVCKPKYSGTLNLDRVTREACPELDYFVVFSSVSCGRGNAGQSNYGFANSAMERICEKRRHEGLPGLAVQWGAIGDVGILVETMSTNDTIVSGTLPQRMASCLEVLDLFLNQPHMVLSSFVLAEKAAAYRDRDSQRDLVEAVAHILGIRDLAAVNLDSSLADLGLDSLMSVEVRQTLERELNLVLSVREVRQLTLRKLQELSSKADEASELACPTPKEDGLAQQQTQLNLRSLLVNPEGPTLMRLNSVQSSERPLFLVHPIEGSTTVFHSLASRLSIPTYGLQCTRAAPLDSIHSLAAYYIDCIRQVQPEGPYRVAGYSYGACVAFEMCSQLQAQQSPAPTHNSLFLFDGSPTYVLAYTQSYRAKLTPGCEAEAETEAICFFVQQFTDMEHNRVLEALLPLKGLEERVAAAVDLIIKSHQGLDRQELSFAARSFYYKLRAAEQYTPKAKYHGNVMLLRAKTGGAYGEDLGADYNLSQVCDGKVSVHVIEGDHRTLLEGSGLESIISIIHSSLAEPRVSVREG

As a reminder, the AC50 is the concentration at which the activity in the assay is half-maximal. Take `CCOC(=O)CC(SP(=S)(OC)OC)C(=O)OCC` (configuration not stated): the AC50 in [1] is 21 µM (active); in [8] it was 22.8 µM (active). Further, the call in test [2], in [3], in test [4], in test [5], in test [6] and in test [7] was inactive. The call in test [9], in [10], in [11], in test [12], in test [13] and in test [14] was inactive. In addition, the call in test [15], in test [16] and in test [17] was inactive.
Take `CCOP(=S)(OCC)SCn1c(=O)oc2cc(Cl)ccc21`: the AC50 in test [18] was 1.23 µM (active); in test [1], 3.23 µM (active); in test [8], 53.7 µM (active). The compound was classed as inactive in test [2], in test [19], in test [3], in test [4], in [5] and in test [6]. Moreover, the call in test [7], in test [9], in [10], in test [12], in test [13] and in test [20] was inactive. Further, the compound was classed as inactive in test [15], in [16] and in test [17].
For `COc1nc(NC(C)C)nc(NC(C)C)n1`, the AC50 in [18] was 6.99 µM (active); in test [8], 36 µM (active). Also, the compound was classed as inactive in test [1], in [2], in [19], in test [3], in [4] and in test [5]. Besides, the outcome in [6], in test [7], in [9], in [10], in test [12] and in test [13] was inactive. Also, the result in [15], in [16] and in test [17] was inactive.

For the origin of these results see PubChem BioAssay (EPA / NIEHS).
